# Columns and labels:
# Experiment in all cases: DAPPL (digital affinity profiling via proximity ligation, sequencing); 10 mM Tris-HCl pH 7.5, 50 mM NaCl, 1 mM DTT, 4% glycerol, room temperature, 30 min; GST-TFs on glutathione beads, 16-mer random dsDNA library, 0.1% formaldehyde crosslink after washing; high values mean tight binding
# FEV = target: T1, FEV (Homo sapiens, UniProt Q99581 1-238); conditions: protein: recombinant; tags: N-terminal GST; dsDNA, one strand shown
# T1 sequence: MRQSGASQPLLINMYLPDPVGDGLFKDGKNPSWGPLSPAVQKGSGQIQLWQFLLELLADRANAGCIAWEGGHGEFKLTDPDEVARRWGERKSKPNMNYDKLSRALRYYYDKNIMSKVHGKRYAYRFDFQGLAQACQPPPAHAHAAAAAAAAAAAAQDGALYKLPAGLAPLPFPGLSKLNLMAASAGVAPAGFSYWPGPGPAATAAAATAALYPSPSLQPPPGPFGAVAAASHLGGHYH
# In short: (§1)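 After expression in yeast as GST fusions, human transcription factors were bound to glutathione beads, DNA-barcoded and mixed with a tag-only sample. The pools were incubated with 200 nmole of a 16-mer random double-stranded DNA library in Tris/NaCl/DTT/glycerol buffer (30 min, room temperature), washed and crosslinked with 0.1% formaldehyde. Proximity ligation with BsaI/T4 ligase ran for 1 h at 37 °C, before PCR amplification and sequencing on an Illumina NextSeq500. Binding signal is a hexamer's read frequency for a factor divided by its frequency for the tag-only sample.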
# ETV5 = ETV5 (Homo sapiens, UniProt P41161 1-510); conditions: protein: recombinant; tags: N-terminal GST; dsDNA, one strand shown
# Chain of ETV5 (P41161 whole entry): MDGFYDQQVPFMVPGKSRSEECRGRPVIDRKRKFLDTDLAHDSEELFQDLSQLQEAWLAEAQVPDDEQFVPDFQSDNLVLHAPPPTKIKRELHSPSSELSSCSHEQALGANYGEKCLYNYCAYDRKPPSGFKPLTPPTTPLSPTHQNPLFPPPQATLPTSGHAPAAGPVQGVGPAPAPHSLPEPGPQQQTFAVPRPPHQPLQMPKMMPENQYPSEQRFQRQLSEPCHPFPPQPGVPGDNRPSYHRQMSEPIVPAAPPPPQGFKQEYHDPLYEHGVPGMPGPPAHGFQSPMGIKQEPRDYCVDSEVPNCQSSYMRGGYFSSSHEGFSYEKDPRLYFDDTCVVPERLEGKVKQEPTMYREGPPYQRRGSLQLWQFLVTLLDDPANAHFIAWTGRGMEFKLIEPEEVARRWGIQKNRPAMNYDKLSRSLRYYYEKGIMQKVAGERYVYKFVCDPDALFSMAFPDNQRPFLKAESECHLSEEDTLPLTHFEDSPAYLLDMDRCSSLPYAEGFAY
# In short: as §1
# HSF1 = HSF1 (Homo sapiens, UniProt Q00613 1-529); conditions: protein: recombinant; tags: N-terminal GST; chain copies: 3; dsDNA, one strand shown
# Chain of HSF1 (Q00613 whole entry): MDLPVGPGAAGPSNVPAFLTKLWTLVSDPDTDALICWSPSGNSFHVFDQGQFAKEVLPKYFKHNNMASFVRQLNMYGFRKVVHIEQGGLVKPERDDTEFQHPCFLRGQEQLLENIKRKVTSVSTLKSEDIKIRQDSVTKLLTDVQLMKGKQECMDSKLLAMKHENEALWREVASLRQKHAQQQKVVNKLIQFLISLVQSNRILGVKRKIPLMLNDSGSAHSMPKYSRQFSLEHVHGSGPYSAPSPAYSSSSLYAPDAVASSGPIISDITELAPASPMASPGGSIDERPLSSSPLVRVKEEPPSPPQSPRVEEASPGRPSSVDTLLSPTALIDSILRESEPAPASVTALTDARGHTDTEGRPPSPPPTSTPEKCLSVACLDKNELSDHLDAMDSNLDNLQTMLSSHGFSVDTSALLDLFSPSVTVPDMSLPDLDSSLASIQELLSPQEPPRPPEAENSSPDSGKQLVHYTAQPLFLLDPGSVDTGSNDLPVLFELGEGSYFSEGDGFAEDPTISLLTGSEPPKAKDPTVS
# In short: as §1
# SPIC = target: T2, SPIC (Homo sapiens, UniProt Q8N5J4 1-248); conditions: protein: recombinant; tags: N-terminal GST; dsDNA, one strand shown
# T2 sequence: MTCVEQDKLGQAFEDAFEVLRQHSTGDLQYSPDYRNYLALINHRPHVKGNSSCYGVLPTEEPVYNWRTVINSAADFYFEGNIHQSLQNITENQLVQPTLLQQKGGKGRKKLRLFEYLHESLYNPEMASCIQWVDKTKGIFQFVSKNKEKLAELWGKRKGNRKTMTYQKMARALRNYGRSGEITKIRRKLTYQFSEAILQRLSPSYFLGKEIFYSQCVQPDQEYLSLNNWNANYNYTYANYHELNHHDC
# In short: as §1
# ELF4 = ELF4 (Homo sapiens, UniProt Q99607 1-663); conditions: protein: recombinant; tags: N-terminal GST; dsDNA, one strand shown
# Chain of ELF4 (Q99607 whole entry): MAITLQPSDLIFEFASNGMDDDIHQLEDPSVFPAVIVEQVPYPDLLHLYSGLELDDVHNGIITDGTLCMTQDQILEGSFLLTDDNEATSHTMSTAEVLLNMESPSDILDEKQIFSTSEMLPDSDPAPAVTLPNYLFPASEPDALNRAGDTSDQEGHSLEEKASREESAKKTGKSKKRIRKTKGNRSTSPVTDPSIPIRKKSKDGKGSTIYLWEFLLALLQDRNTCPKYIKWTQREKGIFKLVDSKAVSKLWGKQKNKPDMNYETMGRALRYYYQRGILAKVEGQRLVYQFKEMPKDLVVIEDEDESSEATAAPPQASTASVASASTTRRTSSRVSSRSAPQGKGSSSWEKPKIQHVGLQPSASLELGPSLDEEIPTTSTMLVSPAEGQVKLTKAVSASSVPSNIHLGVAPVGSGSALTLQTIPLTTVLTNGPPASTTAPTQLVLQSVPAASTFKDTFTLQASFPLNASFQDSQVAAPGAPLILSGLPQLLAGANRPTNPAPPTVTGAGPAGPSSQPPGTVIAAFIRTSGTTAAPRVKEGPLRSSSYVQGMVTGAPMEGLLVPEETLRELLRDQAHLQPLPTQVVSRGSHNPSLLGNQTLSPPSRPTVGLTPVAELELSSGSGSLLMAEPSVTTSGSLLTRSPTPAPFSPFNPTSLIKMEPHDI
# In short: as §1
# ELK4 = target: T3, ELK4 (Homo sapiens, UniProt P28324-2 1-405); conditions: protein: recombinant; tags: N-terminal GST; dsDNA, one strand shown
# T3 sequence: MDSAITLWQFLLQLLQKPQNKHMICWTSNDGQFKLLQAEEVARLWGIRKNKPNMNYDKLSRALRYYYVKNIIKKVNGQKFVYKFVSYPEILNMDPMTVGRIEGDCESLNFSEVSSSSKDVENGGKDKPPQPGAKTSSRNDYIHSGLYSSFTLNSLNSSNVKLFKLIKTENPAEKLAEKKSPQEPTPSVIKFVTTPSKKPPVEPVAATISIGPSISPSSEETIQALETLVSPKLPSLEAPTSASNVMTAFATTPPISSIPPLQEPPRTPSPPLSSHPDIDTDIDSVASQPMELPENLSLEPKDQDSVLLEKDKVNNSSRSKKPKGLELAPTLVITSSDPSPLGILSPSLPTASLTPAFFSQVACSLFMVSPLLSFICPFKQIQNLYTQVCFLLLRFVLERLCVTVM
# In short: as §1
# ETV2 = target: T4, ETV2 (Homo sapiens, UniProt O00321 1-342); conditions: protein: recombinant; tags: N-terminal GST; dsDNA, one strand shown
# T4 sequence: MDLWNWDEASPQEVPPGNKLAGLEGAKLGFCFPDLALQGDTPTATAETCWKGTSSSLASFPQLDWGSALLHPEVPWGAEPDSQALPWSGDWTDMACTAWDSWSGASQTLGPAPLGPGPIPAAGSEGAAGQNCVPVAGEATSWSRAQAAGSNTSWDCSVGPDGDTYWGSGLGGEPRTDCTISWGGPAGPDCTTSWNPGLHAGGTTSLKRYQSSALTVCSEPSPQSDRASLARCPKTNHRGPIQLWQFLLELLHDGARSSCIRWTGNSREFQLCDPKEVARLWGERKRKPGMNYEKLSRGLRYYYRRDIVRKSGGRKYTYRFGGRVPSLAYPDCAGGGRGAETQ
# In short: as §1
# ELF3 = target: T5, ELF3 (Homo sapiens, UniProt P78545 1-371); conditions: protein: recombinant; tags: N-terminal GST; dsDNA, one strand shown
# T5 sequence: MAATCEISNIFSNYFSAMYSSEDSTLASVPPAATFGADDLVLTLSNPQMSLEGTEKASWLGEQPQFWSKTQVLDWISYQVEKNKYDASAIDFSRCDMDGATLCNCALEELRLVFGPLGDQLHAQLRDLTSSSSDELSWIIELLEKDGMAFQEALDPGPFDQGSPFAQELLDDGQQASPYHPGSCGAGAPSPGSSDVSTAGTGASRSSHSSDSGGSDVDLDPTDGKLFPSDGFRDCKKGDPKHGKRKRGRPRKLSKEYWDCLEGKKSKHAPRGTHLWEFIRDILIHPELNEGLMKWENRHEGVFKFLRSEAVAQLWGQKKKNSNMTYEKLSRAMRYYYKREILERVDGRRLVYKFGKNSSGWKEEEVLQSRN
# In short: as §1
# CRX = CRX (Homo sapiens, UniProt O43186 1-299); conditions: protein: recombinant; tags: N-terminal GST; dsDNA, one strand shown
# Chain of CRX (O43186 whole entry): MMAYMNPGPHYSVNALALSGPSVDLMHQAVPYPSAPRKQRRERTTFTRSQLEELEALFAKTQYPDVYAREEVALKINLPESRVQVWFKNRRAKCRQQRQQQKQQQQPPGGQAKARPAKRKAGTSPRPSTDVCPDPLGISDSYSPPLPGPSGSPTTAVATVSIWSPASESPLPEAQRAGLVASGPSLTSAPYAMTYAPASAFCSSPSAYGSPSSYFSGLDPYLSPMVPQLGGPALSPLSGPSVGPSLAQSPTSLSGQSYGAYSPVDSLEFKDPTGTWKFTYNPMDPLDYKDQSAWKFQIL
# In short: as §1
# ETV1 = ETV1 (Homo sapiens, UniProt P50549 1-477); conditions: protein: recombinant; tags: N-terminal GST; dsDNA, one strand shown
# Chain of ETV1 (P50549 whole entry): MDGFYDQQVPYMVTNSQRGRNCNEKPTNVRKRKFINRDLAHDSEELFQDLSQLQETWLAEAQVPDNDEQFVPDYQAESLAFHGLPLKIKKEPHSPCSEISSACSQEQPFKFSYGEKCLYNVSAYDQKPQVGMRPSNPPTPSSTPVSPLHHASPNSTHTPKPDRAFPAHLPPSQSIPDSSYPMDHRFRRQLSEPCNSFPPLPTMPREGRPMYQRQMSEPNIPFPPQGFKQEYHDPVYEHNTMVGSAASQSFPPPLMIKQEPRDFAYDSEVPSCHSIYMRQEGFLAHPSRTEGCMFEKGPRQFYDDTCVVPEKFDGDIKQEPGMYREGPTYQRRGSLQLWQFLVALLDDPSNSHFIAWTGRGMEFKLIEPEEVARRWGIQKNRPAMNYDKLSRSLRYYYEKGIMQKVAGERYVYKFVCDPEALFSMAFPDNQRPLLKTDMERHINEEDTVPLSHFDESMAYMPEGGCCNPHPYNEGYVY
# In short: as §1
# ERF = target: T6, ERF (Homo sapiens, UniProt P50548 1-548); conditions: protein: recombinant; tags: N-terminal GST; dsDNA, one strand shown
# T6 sequence: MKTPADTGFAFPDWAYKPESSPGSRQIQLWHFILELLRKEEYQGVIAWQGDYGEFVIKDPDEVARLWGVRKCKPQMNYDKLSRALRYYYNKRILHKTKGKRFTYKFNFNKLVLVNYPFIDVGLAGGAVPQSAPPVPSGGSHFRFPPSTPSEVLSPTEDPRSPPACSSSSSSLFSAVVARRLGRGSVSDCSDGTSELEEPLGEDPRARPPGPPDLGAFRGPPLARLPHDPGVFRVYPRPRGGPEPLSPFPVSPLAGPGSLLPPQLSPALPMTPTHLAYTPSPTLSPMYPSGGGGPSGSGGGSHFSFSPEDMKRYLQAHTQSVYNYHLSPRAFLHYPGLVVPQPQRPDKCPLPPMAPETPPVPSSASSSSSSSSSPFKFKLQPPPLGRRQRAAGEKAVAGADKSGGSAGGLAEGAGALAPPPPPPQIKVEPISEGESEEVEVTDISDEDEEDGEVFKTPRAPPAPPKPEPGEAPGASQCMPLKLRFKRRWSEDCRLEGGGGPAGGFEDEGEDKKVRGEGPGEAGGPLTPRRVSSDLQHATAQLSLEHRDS
# In short: as §1
# ETV3L = target: T7, ETV3L (Homo sapiens, UniProt Q6ZN32 1-361); conditions: protein: recombinant; tags: N-terminal GST; dsDNA, one strand shown
# T7 sequence: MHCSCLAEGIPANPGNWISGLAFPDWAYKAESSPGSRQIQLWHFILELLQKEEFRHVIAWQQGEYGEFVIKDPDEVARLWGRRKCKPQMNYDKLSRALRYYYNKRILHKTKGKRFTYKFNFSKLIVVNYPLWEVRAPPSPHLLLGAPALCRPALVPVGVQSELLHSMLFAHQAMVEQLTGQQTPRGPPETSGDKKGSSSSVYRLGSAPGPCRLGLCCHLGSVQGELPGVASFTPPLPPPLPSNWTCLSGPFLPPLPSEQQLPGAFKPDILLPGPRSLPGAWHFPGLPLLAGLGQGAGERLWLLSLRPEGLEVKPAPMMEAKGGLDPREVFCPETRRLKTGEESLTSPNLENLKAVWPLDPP
# In short: as §1
# ETS2 = target: T8, ETS2 (Homo sapiens, UniProt P15036 1-469); conditions: protein: recombinant; tags: N-terminal GST; dsDNA, one strand shown
# T8 sequence: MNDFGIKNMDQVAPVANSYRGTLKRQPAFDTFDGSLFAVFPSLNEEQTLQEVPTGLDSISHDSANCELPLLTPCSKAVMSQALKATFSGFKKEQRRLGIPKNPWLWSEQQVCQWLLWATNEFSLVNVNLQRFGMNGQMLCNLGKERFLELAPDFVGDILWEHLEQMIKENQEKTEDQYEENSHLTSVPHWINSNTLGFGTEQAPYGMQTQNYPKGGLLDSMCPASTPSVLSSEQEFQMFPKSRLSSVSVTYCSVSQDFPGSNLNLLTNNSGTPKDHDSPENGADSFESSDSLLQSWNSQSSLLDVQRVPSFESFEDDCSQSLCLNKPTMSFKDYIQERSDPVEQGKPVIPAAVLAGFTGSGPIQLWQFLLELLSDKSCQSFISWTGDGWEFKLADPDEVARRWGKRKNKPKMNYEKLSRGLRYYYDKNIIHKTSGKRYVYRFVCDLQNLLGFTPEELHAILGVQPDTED
# In short: as §1
# SPDEF = target: T9, SPDEF (Homo sapiens, UniProt O95238 1-335); conditions: protein: recombinant; tags: N-terminal GST; dsDNA, one strand shown
# T9 sequence: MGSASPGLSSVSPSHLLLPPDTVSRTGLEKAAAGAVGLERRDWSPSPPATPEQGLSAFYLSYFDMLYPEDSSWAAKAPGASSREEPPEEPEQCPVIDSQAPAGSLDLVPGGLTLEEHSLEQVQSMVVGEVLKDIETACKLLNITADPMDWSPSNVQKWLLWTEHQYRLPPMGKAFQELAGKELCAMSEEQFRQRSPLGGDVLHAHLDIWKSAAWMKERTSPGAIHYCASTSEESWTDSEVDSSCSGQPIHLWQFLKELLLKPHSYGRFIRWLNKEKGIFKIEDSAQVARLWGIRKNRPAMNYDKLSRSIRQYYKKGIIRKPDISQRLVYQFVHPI
# In short: as §1
# ETV7 = target: T10, ETV7 (Homo sapiens, UniProt Q9Y603 1-341); conditions: protein: recombinant; tags: N-terminal GST; dsDNA, one strand shown
# T10 sequence: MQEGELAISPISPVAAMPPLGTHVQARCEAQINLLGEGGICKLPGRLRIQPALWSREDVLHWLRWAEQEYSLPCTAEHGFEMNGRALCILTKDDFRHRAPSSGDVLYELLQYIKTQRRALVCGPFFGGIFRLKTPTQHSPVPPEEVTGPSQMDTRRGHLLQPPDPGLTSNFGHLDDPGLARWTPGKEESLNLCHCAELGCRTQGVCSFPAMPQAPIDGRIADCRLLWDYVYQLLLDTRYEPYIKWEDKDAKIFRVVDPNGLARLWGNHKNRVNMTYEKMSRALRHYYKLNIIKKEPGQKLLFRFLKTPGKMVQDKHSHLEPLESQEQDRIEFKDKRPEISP
# In short: as §1
# ELF5 = target: T11, ELF5 (Homo sapiens, UniProt Q9UKW6-2 1-255); conditions: protein: recombinant; tags: N-terminal GST; dsDNA, one strand shown
# T11 sequence: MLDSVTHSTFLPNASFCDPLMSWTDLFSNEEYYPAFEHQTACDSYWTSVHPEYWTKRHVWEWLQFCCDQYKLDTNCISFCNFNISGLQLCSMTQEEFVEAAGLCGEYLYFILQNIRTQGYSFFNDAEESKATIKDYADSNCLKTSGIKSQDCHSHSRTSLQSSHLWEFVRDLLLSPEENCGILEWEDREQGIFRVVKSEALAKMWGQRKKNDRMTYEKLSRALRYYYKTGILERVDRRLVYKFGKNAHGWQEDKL
# In short: as §1
# ETV3 = target: T12, ETV3 (Homo sapiens, UniProt P41162-2 1-143); conditions: protein: recombinant; tags: N-terminal GST; dsDNA, one strand shown
# T12 sequence: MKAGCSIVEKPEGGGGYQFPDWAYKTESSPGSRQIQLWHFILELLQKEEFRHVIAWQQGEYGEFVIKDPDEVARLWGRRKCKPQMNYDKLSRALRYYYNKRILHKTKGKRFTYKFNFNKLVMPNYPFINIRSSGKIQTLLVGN
# In short: as §1
# ETV6 = ETV6 (Homo sapiens, UniProt P41212 1-452); conditions: protein: recombinant; tags: N-terminal GST; dsDNA, one strand shown
# Chain of ETV6 (P41212 whole entry): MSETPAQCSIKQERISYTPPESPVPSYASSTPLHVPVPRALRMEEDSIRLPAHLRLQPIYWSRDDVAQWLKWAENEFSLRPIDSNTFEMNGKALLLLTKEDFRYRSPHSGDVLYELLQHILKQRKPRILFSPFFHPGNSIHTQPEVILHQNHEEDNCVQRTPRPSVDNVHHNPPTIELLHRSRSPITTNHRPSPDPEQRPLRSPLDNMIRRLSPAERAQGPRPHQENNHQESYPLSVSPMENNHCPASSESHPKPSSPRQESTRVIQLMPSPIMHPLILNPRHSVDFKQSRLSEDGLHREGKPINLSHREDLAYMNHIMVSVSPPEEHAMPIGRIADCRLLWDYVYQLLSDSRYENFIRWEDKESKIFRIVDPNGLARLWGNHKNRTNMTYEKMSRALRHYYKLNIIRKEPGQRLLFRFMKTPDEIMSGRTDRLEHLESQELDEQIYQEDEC
# In short: as §1
sequence,measurement,setting,value
ATAAAA,binding signal,FEV,"1.15 fold enrichment (6-mer frequency, TF over GST control)"
same,binding signal,ETV5,"1.12 fold enrichment (6-mer frequency, TF over GST control)"
same,binding signal,HSF1,"1.31 fold enrichment (6-mer frequency, TF over GST control)"
same,binding signal,SPIC,"1.02 fold enrichment (6-mer frequency, TF over GST control)"
same,binding signal,ELF4,"1.2 fold enrichment (6-mer frequency, TF over GST control)"
same,binding signal,ELK4,"1.17 fold enrichment (6-mer frequency, TF over GST control)"
same,binding signal,ETV2,"1.2 fold enrichment (6-mer frequency, TF over GST control)"
same,binding signal,ELF3,"1.2 fold enrichment (6-mer frequency, TF over GST control)"
same,binding signal,CRX,"1.43 fold enrichment (6-mer frequency, TF over GST control)"
same,binding signal,ETV1,"1.16 fold enrichment (6-mer frequency, TF over GST control)"
same,binding signal,ERF,"1.13 fold enrichment (6-mer frequency, TF over GST control)"
same,binding signal,ETV3L,"1.15 fold enrichment (6-mer frequency, TF over GST control)"
same,binding signal,ETS2,"1.17 fold enrichment (6-mer frequency, TF over GST control)"
same,binding signal,SPDEF,"1.12 fold enrichment (6-mer frequency, TF over GST control)"
same,binding signal,ETV7,"1.1 fold enrichment (6-mer frequency, TF over GST control)"
same,binding signal,ELF5,"1.11 fold enrichment (6-mer frequency, TF over GST control)"
same,binding signal,ETV3,"1.15 fold enrichment (6-mer frequency, TF over GST control)"
same,binding signal,ETV6,"1.16 fold enrichment (6-mer frequency, TF over GST control)"
